# Source: the supplement of paper PMC8728848
# The full list was thinned out, with the strongest signals kept by preference.
# B1: Banana lectin (Musa acuminata) (protein)
# chain: MNGAIKVGAWGGNGGSAFDMGPAYRIISVKIFSGDVVDAVDVTFTYYGKTETRHFGGSGGTPHEIVLQEGEYLVGMKGEFGNYHGVVVVGKLGFSTNKKSYGPFGNTGGTPFSLPIAAGKISGFFGRGGDFIDAIGVYLEP
# Tests used:
# Test in all cases: glycan array binding signal (z-score within array); higher = stronger binding
# Settings in all cases: glycan notation: IUPAC condensed, linker removed
# [1] = molecular target: Fuc(a1-2)Gal(b1-3)[Fuc(a1-4)]GlcNAc(b1-3)[Fuc(a1-3)[Gal(b1-4)]GlcNAc(b1-6)]Gal(b1-4)Glc
# In short: (§1)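 The binding signal is a Z-score computed within each array and averaged over linkers. Arrays of the same protein sequence at different concentrations or buffers were also averaged together. Data originate from 3228 arrays in the Consortium for Functional Glycomics database, kept only where the protein sequence was available.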
# [2] = molecular target: Fuc(a1-2)[Gal(a1-3)]Gal(b1-3)GalNAc(b1-3)Gal(a1-4)Gal(b1-4)Glc
# In short: as §1
# [3] = molecular target: Fuc(a1-2)[Gal(a1-3)]Gal(b1-4)GlcNAc(b1-3)GalNAc
# In short: as §1
# [4] = molecular target: Fuc(a1-2)[GalNAc(a1-3)]Gal(b1-3)GlcNAc(b1-3)GalNAc
# In short: as §1
# [5] = molecular target: Fuc(a1-3)[Gal(b1-4)]GlcNAc
# In short: as §1
# [6] = molecular target: Fuc(a1-3)[Gal3S(b1-4)]Glc
# In short: as §1
# Gal(a1-3)GalNAc = molecular target: Gal(a1-3)GalNAc
# In short: as §1
# Gal(a1-4)GlcNAc = molecular target: Gal(a1-4)GlcNAc
# In short: as §1
# [7] = molecular target: Gal(b1-3)GlcNAc(b1-3)GalNAc
# In short: as §1
# [8] = molecular target: Gal(b1-3)GlcNAc(b1-6)[Gal(b1-3)]GalNAc
# In short: as §1
# [9] = molecular target: Gal(b1-3)[Fuc(a1-4)]GlcNAc(b1-2)Man
# In short: as §1
# [10] = molecular target: Gal(b1-3)[Fuc(a1-4)]GlcNAc(b1-6)GalNAc
# In short: as §1
# [11] = molecular target: Gal(b1-4)GlcNAc(a1-6)Gal(b1-4)GlcNAc
# In short: as §1
# [12] = molecular target: Gal(b1-4)GlcNAc(b1-2)Man(a1-3)[Gal(b1-4)GlcNAc(b1-2)Man(a1-6)]Man(b1-4)GlcNAc(b1-4)GlcNAc
# In short: as §1
# [13] = molecular target: Gal(b1-4)GlcNAc(b1-2)[Gal(b1-4)GlcNAc(b1-4)]Man(a1-3)[GlcNAc(b1-4)][Gal(b1-4)GlcNAc(b1-2)[Gal(b1-4)GlcNAc(b1-6)]Man(a1-6)]Man(b1-4)GlcNAc(b1-4)GlcNAc
# In short: as §1
# [14] = molecular target: Gal(b1-4)GlcNAc(b1-6)[Gal(b1-3)]GalNAc
# In short: as §1
# [15] = molecular target: Gal3S(b1-4)[Fuc(a1-3)]GlcNAc
# In short: as §1
# Gal4S(b1-4)GlcNAc = molecular target: Gal4S(b1-4)GlcNAc
# In short: as §1
# Gal6S(b1-3)GlcNAc6S = molecular target: Gal6S(b1-3)GlcNAc6S
# In short: as §1
# [16] = molecular target: GlcNAc(a1-4)Gal(b1-4)GalNAc
# In short: as §1
# [17] = molecular target: GlcNAc(b1-3)Gal(b1-4)GlcNAc(b1-3)Gal(b1-4)GlcNAc(b1-3)Gal(b1-4)GlcNAc(b1-2)Man(a1-3)[GlcNAc(b1-3)Gal(b1-4)GlcNAc(b1-3)Gal(b1-4)GlcNAc(b1-3)Gal(b1-4)GlcNAc(b1-2)Man(a1-6)]Man(b1-4)GlcNAc(b1-4)GlcNAc
# In short: as §1
# [18] = molecular target: GlcNAc(b1-3)Gal(b1-4)GlcNAc(b1-3)Gal(b1-4)GlcNAc(b1-3)Gal(b1-4)GlcNAc(b1-3)Gal(b1-4)GlcNAc(b1-2)[GlcNAc(b1-3)Gal(b1-4)GlcNAc(b1-3)Gal(b1-4)GlcNAc(b1-3)Gal(b1-4)GlcNAc(b1-3)Gal(b1-4)GlcNAc(b1-6)]Man(a1-6)[GlcNAc(b1-3)Gal(b1-4)GlcNAc(b1-3)Gal(b1-4)GlcNAc(b1-3)Gal(b1-4)GlcNAc(b1-3)Gal(b1-4)GlcNAc(b1-2)Man(a1-3)]Man(b1-4)GlcNAc(b1-4)[Fuc(a1-6)]GlcNAc
# In short: as §1
# [19] = molecular target: Man(a1-2)Man(a1-2)Man(a1-3)Man
# In short: as §1
# [20] = molecular target: Man(a1-2)Man(a1-2)Man(a1-6)[Man(a1-3)]Man
# In short: as §1
# Man(a1-2)Man(a1-3)Man = molecular target: Man(a1-2)Man(a1-3)Man
# In short: as §1
# [21] = molecular target: Man(a1-2)Man(a1-3)[Man(a1-2)Man(a1-6)]Man(a1-6)[Man(a1-2)Man(a1-2)Man(a1-3)]Man
# In short: as §1
# [22] = molecular target: Man(a1-2)Man(a1-3)[Man(a1-2)Man(a1-6)]Man(a1-6)[Man(a1-2)Man(a1-2)Man(a1-3)]Man(b1-4)GlcNAc(b1-4)GlcNAc
# In short: as §1
# [23] = molecular target: Man(a1-2)Man(a1-3)[Man(a1-6)]Man(a1-6)[Man(a1-2)Man(a1-3)]Man(b1-4)GlcNAc(b1-4)GlcNAc
# In short: as §1
# [24] = molecular target: Man(a1-2)Man(a1-6)[Man(a1-3)]Man(a1-6)[Man(a1-2)Man(a1-2)Man(a1-3)]Man
# In short: as §1
# [25] = molecular target: Man(a1-2)Man(a1-6)[Man(a1-3)]Man(a1-6)[Man(a1-2)Man(a1-2)Man(a1-3)]Man(b1-4)GlcNAc(b1-4)GlcNAc
# In short: as §1
# [26] = molecular target: Man(a1-3)[Man(a1-6)]Man(a1-6)[Man(a1-2)Man(a1-3)]Man(b1-4)GlcNAc(b1-4)GlcNAc
# In short: as §1
# [27] = molecular target: Man(a1-3)[Man(a1-6)]Man(a1-6)[Man(a1-3)]Man(b1-4)GlcNAc(b1-4)GlcNAc
# In short: as §1
# [28] = molecular target: Man(a1-3)[Man(a1-6)]Man(b1-4)GlcNAc(b1-4)GlcNAc
# In short: as §1
# Man(a1-6)Man = molecular target: Man(a1-6)Man
# In short: as §1
# [29] = molecular target: Neu5Ac(a2-3)Gal(b1-4)GlcNAc(b1-2)Man(a1-3)[GlcNAc(b1-4)][Neu5Ac(a2-3)Gal(b1-4)GlcNAc(b1-2)Man(a1-6)]Man(b1-4)GlcNAc(b1-4)GlcNAc
# In short: as §1
# [30] = molecular target: Neu5Ac(a2-3)Gal(b1-4)GlcNAc(b1-3)Gal(b1-4)[Fuc(a1-3)]GlcNAc
# In short: as §1
# [31] = molecular target: Neu5Ac(a2-3)Gal(b1-4)GlcNAc(b1-6)[Neu5Ac(a2-3)Gal(b1-3)]GalNAc
# In short: as §1
# [32] = molecular target: Neu5Ac(a2-3)[GalNAc(b1-4)]Gal(b1-4)Glc
# In short: as §1
# [33] = molecular target: Neu5Ac(a2-6)Gal(b1-4)GlcNAc(b1-2)Man(a1-3)[Gal(b1-4)GlcNAc(b1-2)Man(a1-6)]Man(b1-4)GlcNAc(b1-4)GlcNAc
# In short: as §1
# [34] = molecular target: Neu5Ac(a2-6)Gal(b1-4)GlcNAc(b1-2)Man(a1-3)[GlcNAc(b1-2)Man(a1-6)]Man(b1-4)GlcNAc(b1-4)GlcNAc
# In short: as §1
# [35] = molecular target: Neu5Ac(a2-6)Gal(b1-4)GlcNAc(b1-3)Gal(b1-3)GlcNAc
# In short: as §1
# Neu5Ac(a2-6)GalNAc = molecular target: Neu5Ac(a2-6)GalNAc
# In short: as §1
# [36] = molecular target: Neu5Ac(a2-6)GlcNAc(b1-4)GlcNAc(b1-4)GlcNAc
# In short: as §1
binder,measurement,setting,value
B1,glycan array binding signal (z-score),[1],-0.195
same,glycan array binding signal (z-score),[2],-0.195
same,glycan array binding signal (z-score),[3],-0.195
same,glycan array binding signal (z-score),[4],-0.188
same,glycan array binding signal (z-score),[5],-0.193
same,glycan array binding signal (z-score),[6],-0.192
same,glycan array binding signal (z-score),Gal(a1-3)GalNAc,-0.194
same,glycan array binding signal (z-score),Gal(a1-4)GlcNAc,-0.194
same,glycan array binding signal (z-score),[7],-0.195
same,glycan array binding signal (z-score),[8],-0.173
same,glycan array binding signal (z-score),[9],-0.19
same,glycan array binding signal (z-score),[10],-0.19
same,glycan array binding signal (z-score),[11],-0.196
same,glycan array binding signal (z-score),[12],-0.161
same,glycan array binding signal (z-score),[13],-0.197
same,glycan array binding signal (z-score),[14],-0.193
same,glycan array binding signal (z-score),[15],-0.19
same,glycan array binding signal (z-score),Gal4S(b1-4)GlcNAc,-0.195
same,glycan array binding signal (z-score),Gal6S(b1-3)GlcNAc6S,-0.195
same,glycan array binding signal (z-score),[16],-0.174
same,glycan array binding signal (z-score),[17],-0.179
same,glycan array binding signal (z-score),[18],-0.139
same,glycan array binding signal (z-score),[19],3.39
same,glycan array binding signal (z-score),[20],8.43
same,glycan array binding signal (z-score),Man(a1-2)Man(a1-3)Man,5.44
same,glycan array binding signal (z-score),[21],7.92
same,glycan array binding signal (z-score),[22],3.85
same,glycan array binding signal (z-score),[23],6.18
same,glycan array binding signal (z-score),[24],6.72
same,glycan array binding signal (z-score),[25],7.63
same,glycan array binding signal (z-score),[26],5.95
same,glycan array binding signal (z-score),[27],3.55
same,glycan array binding signal (z-score),[28],7.64
same,glycan array binding signal (z-score),Man(a1-6)Man,-0.076
same,glycan array binding signal (z-score),[29],-0.191
same,glycan array binding signal (z-score),[30],-0.195
same,glycan array binding signal (z-score),[31],-0.194
same,glycan array binding signal (z-score),[32],-0.193
same,glycan array binding signal (z-score),[33],-0.142
same,glycan array binding signal (z-score),[34],-0.102
same,glycan array binding signal (z-score),[35],-0.194
same,glycan array binding signal (z-score),Neu5Ac(a2-6)GalNAc,-0.192
same,glycan array binding signal (z-score),[36],-0.194
